The values that follow come from PubChem BioAssay AID1347055 (National Center for Advancing Translational Sciences (NCATS), 2019).

Where “and” joins values, the source holds several entries; their conditions need not be identical. Identical values can stand only once. In all, about 54,000 compounds went through this assay and about 120 (0.22%) were called active. Inconclusive results (about 8%) are left out. Calls follow the shape of the dose curve; as a rule, active = well fitted inhibition curve with a large enough effect; inconclusive = small, poorly fitted or top-dose-only effect, or effect the other way; inactive = flat fitted curve, though single readings scatter. What follows is part of a selection rich in actives, with near analogues and random picks from the rest. A call without a number means that no potency is given here. A structure can be active in one record and inactive in another.
Potency is read from the fitted curve at half-maximal effect.

In the experiment the target is Fumarate hydratase, mitochondrial (Homo sapiens) (UniProt P07954). In words: Identification of activators of human fumarate hydratase by quantitative high-throughput screening. Also: the screen sought activators but most active calls are inhibition curves; nearly all actives have a fitted effect of over 45% in size. Particulars: FH coupled MDH/diaphorase resazurin fluorescence, 15 min; series mostly up to 79.9 µM. The text has this: Fumarate hydratase (FH) is a metabolic enzyme that is part of the Krebs-cycle, and reversibly catalyzes the hydration of fumarate to malate. Mutations of the FH gene have been associated with fumarate hydratase deficiency (FHD), hereditary leiomyomatosis, renal cell cancer (HLRCC), and other diseases. Currently there are no high-quality small molecule probes for studying human fumarate hydratase. To address this, we developed a quantitative high throughput screening (qHTS) FH assay and screened a total of 57,037 compounds in dose-response. While no inhibitors of FH were confirmed, a series of phenyl-pyrrolo-pyrimidine-diones (12 compounds) were identified as activators of human fumarate hydratase. […] The binding of two compounds from the series to human fumarate hydratase was confirmed by microscale thermophoresis. The low hit rate in this screening campaign confirmed that FH is a "tough target" to modulate, and the small molecule activators of human fumarate hydratase reported here may serve as a starting point for further optimization and development into cellular probes of human FH and potential drug candidates.
Fumarate hydratase, mitochondrial (Homo sapiens), sequence (P07954 whole entry, looked up): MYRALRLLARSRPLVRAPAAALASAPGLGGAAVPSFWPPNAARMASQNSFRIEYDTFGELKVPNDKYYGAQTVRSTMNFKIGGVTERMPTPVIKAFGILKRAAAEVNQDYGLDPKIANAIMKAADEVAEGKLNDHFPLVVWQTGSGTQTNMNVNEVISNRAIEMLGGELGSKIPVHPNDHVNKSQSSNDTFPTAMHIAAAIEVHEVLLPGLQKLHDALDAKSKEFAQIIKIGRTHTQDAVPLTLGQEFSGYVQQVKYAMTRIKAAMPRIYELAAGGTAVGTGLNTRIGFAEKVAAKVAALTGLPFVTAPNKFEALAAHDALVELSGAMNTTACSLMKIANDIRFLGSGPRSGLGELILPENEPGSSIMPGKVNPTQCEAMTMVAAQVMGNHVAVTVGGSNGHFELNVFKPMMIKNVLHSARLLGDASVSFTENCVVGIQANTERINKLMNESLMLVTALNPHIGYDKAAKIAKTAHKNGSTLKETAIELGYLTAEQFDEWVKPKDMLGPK
For primary high-throughput screen, 3 ul of FH solution (containing 13.33nM human fumarate hydratase, 13.33IU/ml malic dehydrogenase, 0.2mM NAD, 0.067mg/ml diaphorase and 0.067mM resazurin in the assay buffer (50 mM Tris pH 8.0, 5 mM MgCl2, 0.01% Brij 3) was dispensed into each well in a black solid bottom 1536-well assay plate (Greiner Bio-One) using a BioRAPTR FRD dispenser (Beckman Coulter, Brea, CA). A 1536-well pintool dispenser outfitted with 20 nl pins (Wako Automation, San Diego, CA) was used to transfer 20 nL of DMSO-solubilized compound (Cherrypick plates) to each 1536-well assay plate. Each compound was screened at five concentrations: 15 nM, 151 nM, 1.5 uM, 15.4 uM, 76.9 uM. Following compound transfer, plates were incubated in room temperature for 10 minutes. 1 uL of substrate solution containing fumaric acid (160 uM) was dispensed via BioRAPTR FRD to initiate the reaction. Plates were immediately transferred to a ViewLux microplate imager (PerkinElmer, Waltham, MA), and any resulting resorufin fluorescence was measured (exitation/emission, 525/598 nm) at 0 and 15 minutes. The exposure time is 1 second. Fluorescence from each well was normalized using enzyme-free and DMSO-treated control wells on each plate, and changes in fluorescence (delta RFU) were calculated using the difference in fluorescent signal for each well at 15 minutes versus 0 minutes.
As for `CC[C@H](C)[C@H](NC(=O)[C@H]([C@@H](C)CC)N(C)C(C)=O)C(=O)N[C@H](C(=O)N[C@@H](CC(C)C)C(=O)[C@@]1(C)CO1)[C@@H](C)O`, the activity change, negative = inhibition entry was “inactive”.

For the compound `CNc1nc(-c2ccc3c(N)n[nH]c3c2)cc(N2CC(C(=O)NC3CCCCC3)CCC2C)n1` (centres undefined), the activity change, negative = inhibition result is “inactive”. On to `Cc1cc2c(cc1S(=O)(=O)CCC(=O)NCc1ccccc1)OCC(=O)N2`, for which the activity change, negative = inhibition entry was “inactive”.

As to `Cc1ccc2nc(COc3cccc(NC(=O)c4ccccc4Cl)c3)cc(=O)n2c1`, the activity change, negative = inhibition entry was “inactive”. `CC(Nc1ncnc2nc[nH]c12)c1cc2cccc(Cl)c2c(=O)n1-c1ccccc1` (centres undefined): the activity change, negative = inhibition result was “inactive”.

In the case of `CNCC(O)c1ccc(O)c(O)c1` (centres undefined), the Potency result was “inactive and 6.92 µM (active)”. As to `Cc1nn(C(=O)c2c(F)cccc2F)c(C)c1S(=O)(=O)N1CCOCC1`, the activity change, negative = inhibition result is “inactive”. Take `C=C1CCC[C@]2(C)CC/C(=C(/CO)C(=O)OC)C[C@@H]12`: the activity change, negative = inhibition result is “inactive”. As for `COc1cc(C(C)=O)c(OC)c2c1OC(C)(C)C=C2`, the activity change, negative = inhibition entry is “inactive”.

With `CCOC(=O)c1[nH]c(C)c(CCC(=O)NCc2ccccc2C)c1C`, the activity change, negative = inhibition result is “inactive”. Regarding `O=C(N[C@H]1CCC[C@H](CO)C1)C1CCN(c2nc3cc(Cl)c(-c4ccc(Cl)cc4)cc3o2)CC1`, the activity change, negative = inhibition result was “inactive”. The same measure, in the same setting: the same measure for `COc1ccccc1CNc1nc2ccc(Cl)cc2n2cnnc12`: “inactive”; for `CCCCC1CCN(CCCN2C(=O)CCc3ccccc32)CC1`: “inactive”; for `O=C(/C=C/c1ccc(O)cc1)OCC1=C[C@@H](O)[C@@H]2C=CO[C@@H](O[C@@H]3O[C@H](CO)[C@@H](O)[C@H](O)[C@H]3O)[C@H]12`: “inactive”. Regarding `COc1cc(C2c3cc(O)c(OC)cc3CC(CO)C2CO)ccc1O` (centres undefined), the activity change, negative = inhibition entry is “inactive”.

On to `COc1ccc(NC(=O)c2ccc(-c3ccc(C(=N)N)cc3C)cc2)cc1N1CCN(C)CC1`, for which the activity change, negative = inhibition result was “inactive”.

For the compound `CCOc1ccc(NC(=O)CC2C(=O)N(c3cccc(OC)c3)C(=O)N2C2CCCCC2)cc1` (centres undefined), the activity change, negative = inhibition result is “inactive”. The same measure, in the same setting: under `Cc1cccc(N2CCN(C(=O)Cn3ncc4c5ccccc5n(C)c4c3=O)CC2C)c1` (centres undefined) stands “inactive”; under `COC(=O)C12C(=O)C(C)=C(O)C1(C)C(C)=CC1C3(CO)CCC(O)C(C)(C)C3CCC12C` (centres undefined), 2.3% [at 53.3 µM] (inactive). With `O=C(Cn1c(=O)n(-c2ccc(F)cc2)c(=O)c2sccc21)Nc1cccc(C(F)(F)F)c1`, the activity change, negative = inhibition result was “inactive”.

As for `COC(=O)C1=CO[C@@H](O[C@@H]2O[C@H](CO)[C@@H](O)[C@H](O)[C@H]2O)[C@@H]2[C@@H](C(=O)O)CC[C@H]12`, the activity change, negative = inhibition entry is “inactive”. As for `COc1cccc(CNC(=O)c2ccc3c(Cl)c4c(nc3c2)CCCC4)c1`, the activity change, negative = inhibition result was “inactive”. In the case of `CC(C)(OC1OC(CO)C(O)C(O)C1O)C1CCC(O)(CO)C2CC(O)C(C)(O)C2C1` (centres undefined), the activity change, negative = inhibition entry was “inactive”. With `CCOc1ccc(-n2nc3ccc(NC(=O)c4ccc(OC)c(Cl)c4)cc3n2)cc1`, the activity change, negative = inhibition entry was “inactive”.

As to `CN(C(=O)CSc1nc2ccc(NC(=O)COc3ccccc3)cc2s1)c1ccccc1`, the activity change, negative = inhibition result is “inactive”. `Cc1ccc(C)c(Cn2c(C(=O)O)c(CNCc3cccs3)c3ccccc32)c1`: the activity change, negative = inhibition result is “inactive”. Consider `COc1ccccc1NC(=O)CSc1oc(-c2ccco2)nc1S(=O)(=O)c1ccc(Br)cc1`, for which the activity change, negative = inhibition entry is “inactive”. Same read-out and setting: under `CCN(CC)C(=O)CSc1nc2ccsc2c(=O)n1Cc1ccccc1Cl` stands “inactive”; under `CC(=O)/C=C/C1(O)C(C)(C)CC(O)CC1(C)O` (centres undefined), “inactive”; under `C=C1CCC2C(C)(C(=O)OC)CCCC2(C)C1CCC1=CCOC1=O` (centres undefined), “inactive”. Take `CC1=C(C)C(=O)OC(C(C)C2CCC3C4CC=C5CC(OC6OC(COC7OC(CO)C(O)C(O)C7O)C(O)C(O)C6O)CC(O)C5(C)C4CCC23C)C1` (centres undefined): the activity change, negative = inhibition entry was “inactive”. In the case of `COC(=O)C1=CO[C@@H](O[C@@H]2O[C@H](CO)[C@@H](O)[C@H](O)[C@H]2O)[C@H]2[C@@H]1C=C[C@]21C=C([C@H](C)OC(=O)/C=C/c2ccc(O[C@@H]3O[C@H](CO)[C@@H](O)[C@H](O)[C@H]3O)cc2)C(=O)O1`, the activity change, negative = inhibition result was “inactive”. The same measure, in the same setting: the same measure for `COc1ccc(CCN2C(=O)N(c3cccc(OC)c3)C(=O)C2CC(=O)Nc2ccccc2)cc1` (centres undefined): “inactive”; for `C=CC(C)(O)CO[C@@H]1O[C@H](CO)[C@@H](O)[C@H](O)[C@H]1O` (some centres undefined): “inactive”. Same read-out and setting: under `O=C(CSc1nccn1C1CCCC1)Nc1cc(C(F)(F)F)ccc1Cl` stands “inactive”; under `CC/C=C\CC1C(=O)C=CC1(CCCCCCCC(=O)O)OC(C)=O` (centres undefined), “inactive”; under `O=C(COc1ccc(Cl)cc1)N(Cc1ccco1)Cc1ccco1`, “inactive”.

In the case of `COc1cccc(C(=O)c2sc3nc(-c4ccccc4)cc(C(F)(F)F)c3c2N)c1`, the activity change, negative = inhibition result was “inactive”.

`Cc1cn(CCN2CCN(c3ccccc3-c3cc(C#N)cc(C(=O)NCCCN4CCCC4)c3)CC2)c2ccccc12`: the activity change, negative = inhibition result was “inactive”.
